The supplement of paper PMC12350171
Where a name gives a salt, the structure may show the parent alone. A number with no mark means an inactive call.

How the values were obtained:
Settings in all cases: 20 µM
[1] = system: Salmonella enterica typhimurium; experiment: growth AUC normalised to DMSO control (fraction of control); higher = less growth inhibition, active = hit call of the paper
Procedure, shortened: (§1)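 Pathogens passaged twice anaerobically were inoculated at a starting OD578 of 0.01 into pre-reduced mGAM plates with drug at 20 μM and 1% DMSO, sealed with breathable membranes. Haemophilus parainfluenzae medium was supplemented with hemin and NAD. OD578 was read hourly for 24 h, with three biological replicates. Growth-curve AUC was computed by the trapezoidal rule up to the exponential-to-stationary transition and normalised to DMSO controls on the same plate.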

[2] = system: Shigella flexneri; experiment: as above
Procedure, shortened: as §1

[3] = system: Vibrio cholerae; experiment: as above
Procedure, shortened: as §1

[4] = system: Yersinia pseudotuberculosis; experiment: as above
Procedure, shortened: as §1

[5] = system: P. vulgatus RND KO; experiment: growth AUC normalised to DMSO control (median) (fraction of control); higher = less growth inhibition, active = hit call of the paper
Procedure, shortened: (§2)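 Each strain went through two overnight passages under anaerobic conditions before growth in mGAM in 96-well plates, starting at OD578 0.01, with each compound from the approved-drug library at 20 μM and 1% DMSO. Inside an anaerobic incubator, OD578 was recorded every hour for 24 h. Growth curves were cut off at entry into stationary phase, and the area under the curve was calculated by the trapezoidal rule and normalised to vehicle wells on the same plate. Reported values are medians of three biological replicates.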

[6] = system: P. vulgatus WT; experiment: as above
Procedure, shortened: as §2

[7] = system: S. enterica typhimurium WT; experiment: as above
Procedure, shortened: as §2

[8] = system: S. enterica typhimurium tolC KO; experiment: as above
Procedure, shortened: as §2
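Throughout, for growth AUC normalised to DMSO control (median): active when median AUC fell below 0.1.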

Row | Structure (SMILES) | growth AUC normalised to DMSO control [1] | growth AUC normalised to DMSO control [2] | growth AUC normalised to DMSO control [3] | growth AUC normalised to DMSO control [4] | growth AUC normalised to DMSO control [5] | growth AUC normalised to DMSO control [6] | growth AUC normalised to DMSO control [7] | growth AUC normalised to DMSO control [8]
1 | COc1cccc2c1C(=O)c1c(O)c3c(c(O)c1C2=O)C[C@@](O)(C(C)=O)C[C@@H]3O[C@H]1C[C@H](N)[C@H](O)[C@H](C)O1 [Daunorubicin hydrochloride] | 0.998 | 0.959 | 1.04 | 0.978 | 0.865 | 0.95 | 0.999 | 0.00353 (active)
2 | CC(C)(C#N)c1cc(Cn2cncn2)cc(C(C)(C)C#N)c1 [Anastrozole] | 1.02 | 1.07 | 1.04 | 0.696 | 1.09 | 1.06 | 0.991 | 0.996
3 | CN(C)CCC=C1c2ccccc2CCc2ccccc21 [Amitryptiline hydrochloride] | 0.997 | 0.999 | 0.905 | 1.01 | 0.993 | 0.959 | 0.998 | 0.97
4 | CCN(CC)CCNC(C(=O)OCCC(C)C)c1ccccc1 (configuration not stated) [Camylofine chlorhydrate] | 0.992 | 0.991 | 0.953 | 0.997 | 1.01 | 1.02 | 1 | 0.973
5 | CN1CCN(CCCN2c3ccccc3Sc3ccc(S(=O)(=O)N(C)C)cc32)CC1 [Thioproperazine dimesylate] | 0.999 | 0.986 | 0.968 | 1 | 1.03 | 1.01 | 0.994 | 0.96
6 | NC[C@H]1O[C@H](O[C@H]2[C@H](O[C@@H]3O[C@H](CO)[C@@H](O)[C@H]3O)[C@@H](O)[C@H](N)C[C@@H]2N)[C@H](N)[C@@H](O)[C@@H]1O [Ribostamycin sulfate salt] | 0.981 | 0.918 | 0.974 | 0.995 | 0.988 | 0.986 | 0.98 | 0.99
7 | Cc1noc(NS(=O)(=O)c2ccc(N)cc2)c1C [Sulfisoxazole] | 0.995 | 1 | 1.03 | 0.971 | 1 | 1.05 | 0.997 | 0.98
8 | O=C1NCCN1c1ncc([N+](=O)[O-])s1 [Niridazole] | 0.0187 (active) | 0.204 (active) | 0.036 (active) | 0.93 | 0.00953 (active) | 0.00802 (active) | 0.0321 (active) | 0.0104 (active)
9 | NCCNCCNCCNCCN [Tetraethylenepentamine pentahydrochloride] | 0.99 | 0.972 | 0.979 | 0.998 | 0.998 | 0.995 | 1.01 | 1
10 | CCN(CC)C(=O)c1ccc(O)c(OC)c1 [Ethamivan] | 0.981 | 1.03 | 1.03 | 1 | 1.04 | 1.06 | 1.01 | 1.01
11 | O=C1OCCN1/N=C/c1ccc([N+](=O)[O-])o1 [Furazolidone] | 0.391 (active) | 0.0191 (active) | 0.0449 (active) | 0.842 (active) | 0.0122 (active) | 0.00859 (active) | 0.459 | 0.609
12 | CN(C)CCN1C(=O)c2ccccc2N(C)c2ccccc21 [Dibenzepine hydrochloride] | 0.986 | 0.972 | 0.984 | 0.977 | 0.994 | 0.979 | 0.988 | 0.992
13 | CCOc1ccc(NC(C)=O)cc1 [Phenacetin] | 0.992 | 0.959 | 0.984 | 0.973 | 1 | 0.997 | 1 | 1
14 | O=C(Cn1ccnc1[N+](=O)[O-])NCCO [Etanidazole] | 1.01 | 1.03 | 1.03 | 1.02 | 0.991 | 1.01 | 0.99 | 1.02
15 | O=C(O)CN(CCN(CC(=O)O)CC(=O)O)CCN(CC(=O)O)CC(=O)O [Pentetic acid] | 1 | 1.01 | 1.03 | 1.07 | 1.05 | 1.08 | 1.02 | 0.998
16 | CCCCN(CCCC)CCCOC(=O)c1ccc(N)cc1 [Butacaine] | 0.988 | 1.01 | 0.981 | 1 | 1.05 | 1.04 | 1.01 | 1

Row | Structure (SMILES) | growth AUC normalised to DMSO control [1] | growth AUC normalised to DMSO control [2] | growth AUC normalised to DMSO control [3] | growth AUC normalised to DMSO control [4] | growth AUC normalised to DMSO control [5] | growth AUC normalised to DMSO control [6] | growth AUC normalised to DMSO control [7] | growth AUC normalised to DMSO control [8]
17 | CC(C)COCC(CN(Cc1ccccc1)c1ccccc1)N1CCCC1 (configuration not stated) [Bepridil hydrochloride] | 1 | 0.965 | 0.875 | 1.02 | 0.996 | 0.982 | 0.986 | 0.906
18 | COc1c2occc2c(OC)c2c(=O)cc(C)oc12 [Khellin] | 1 | 1.05 | 0.983 | 1.01 | 1 | 1.02 | 1.02 | 0.985
19 | NS(=O)(=O)c1cc2c(cc1C(F)(F)F)NC(Cc1ccccc1)NS2(=O)=O (configuration not stated) [Bendroflumethiazide] | 1 | 1.01 | 0.997 | 1.01 | 0.962 | 0.977 | 1.01 | 0.993
20 | CN(C/C=C/c1ccccc1)Cc1cccc2ccccc12 [Naftifine hydrochloride] | 1.01 | 1.01 | 0.933 | 1.04 | 0.996 | 1.01 | 0.998 | 0.932
21 | COc1cnc(NS(=O)(=O)c2ccc(N)cc2)nc1 [Sulfameter] | 1 | 0.986 | 1.01 | 1 | 0.992 | 1 | 0.993 | 0.993
22 | CN(CCCCCCCCCCN(C)C(=O)Oc1cccc([N+](C)(C)C)c1)C(=O)Oc1cccc([N+](C)(C)C)c1 [Demecarium bromide] | 0.99 | 1 | 0.984 | 1.01 | 0.944 | 0.88 | 0.991 | 0.922
23 | C=C1/C(=C\C=C2/CCC[C@]3(C)[C@@H]([C@H](C)/C=C/[C@@H](O)C4CC4)CC[C@@H]23)C[C@@H](O)C[C@@H]1O [Calcipotriene] | 0.987 | 0.931 | 0.972 | 0.977 | 0.931 | 0.958 | 1.01 | 0.946
24 | O=c1cc(-c2ccc(O)c(O)c2)oc2cc(O)cc(O)c12 [Luteolin] | – | 1 | 0.976 | 0.978 | 0.987 | 1.02 | 0.993 | 0.878
25 | NC(=O)c1cc[n+](CC2=C(C(=O)[O-])N3C(=O)[C@@H](NC(=O)[C@@H](c4ccccc4)S(=O)(=O)O)[C@H]3SC2)cc1 [Cefsulodin sodium salt] | 0.944 | 0.999 | 0.976 | 0.865 (active) | – | 0.983 | 1 | 0.978
26 | Cc1onc(-c2ccccc2)c1C(=O)N[C@@H]1C(=O)N2[C@@H]1SC(C)(C)[C@@H]2C(=O)O [Oxacillin sodium] | 0.975 | 1.03 | 0.961 | 0.908 (active) | – | 0.151 | 0.994 | 0.0924 (active)
27 | CN(Cc1cnc2nc(N)nc(N)c2n1)c1ccc(C(=O)N[C@@H](CCC(=O)O)C(=O)O)cc1 [Amethopterin] | 0.983 | 0.948 | 0.912 | 0.982 | – | 0.916 | 0.997 | 0.7
28 | CCN(CC)C(=S)SSC(=S)N(CC)CC [Disulfiram] | – | 0.968 | 0.989 | 0.97 | 0.896 | 1.07 | 0.995 | 1
29 | CN1C(C(=O)Nc2ccccn2)=C(O)c2sccc2S1(=O)=O [Tenoxicam] | – | 0.94 | 0.791 (active) | 0.993 | 0.97 | 0.969 | 1 | 0.956
30 | Cn1c(=O)c2c(ncn2C)n(C)c1=O [Caffeine] | – | 1.04 | 1.03 | 1.01 | 1.02 | 1.02 | 0.993 | 0.999
31 | CCOC(=O)OC(C)OC(=O)[C@@H]1N2C(=O)[C@@H](NC(=O)[C@H](N)c3ccccc3)[C@H]2SC1(C)C (some centres not stated) [Bacampicillin hydrochloride] | 0.00881 (active) | 0.0323 (active) | 1 | 0.277 (active) | – | – | 0.154 | 0.0179 (active)
32 | CC(C)C(=O)c1c(C(C)C)nn2ccccc12 [Ibudilast] | 1.01 | 1.01 | 1.05 | 0.994 | 0.949 | 0.956 | 1 | 0.33
